The values below come from PubChem BioAssay (Tox21).

Experiment [1] can be described thus: Nuclear factor erythroid 2-related factor 2/antioxidant responsive element (Nrf2/ARE) small molecule agonists: qHTS cell viability counter screen in human keratinocytes (AID 1919968; active = well fitted curve in the direction sought with a large enough effect in the repeat runs; an effect the other way counts as inactive or inconclusive; note: nearly all actives have a fitted effect of over 55% in size; note: potency is the fitted concentration of half-maximal effect). Summed up: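 Fluorescence read-out from CellTiter-Fluor after 1 h at 37 C. Wells held HaCaT-derived ARE-luciferase reporter cells (1,500/well) treated 23 h with DMSO-dissolved compounds. Run in the same wells as the luciferase agonist read.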
Background: In qHTS, concentration-response curves come from the screen itself.

Experiment [2] is described as follows: Nuclear factor erythroid 2-related factor 2/antioxidant responsive element (Nrf2/ARE) small molecule agonists: luciferase reporter gene qHTS assay in human keratinocytes (AID 1919969). Note: nearly all actives have a fitted effect of over 35% in size.
Experiment [3] concerns the target Gonadotropin-releasing hormone receptor (Homo sapiens) (UniProt P30968). Description: Human gonadotropin-releasing hormone receptor (GnRHR) small molecule agonists, calcium flux assay in GnRHR-HEK293 cells (AID 1920063). Note: nearly all actives have a fitted effect of over 35% in size. Summed up:
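Calcium-dye fluorescence, Ex/Em=480/540, recorded every 1 sec over 3 min after compound addition to GnRHR-HEK293 cells. Cells had been seeded 18 hours earlier and dye-loaded for 1 hour at 37 C. Fifteen concentrations, triplicates.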
Background: A change in cytosolic calcium serves as a functional read-out for many receptors and channels.

The target of experiment [4] is KiSS-1 receptor (Homo sapiens) (UniProt Q969F8). Description: Human kisspeptin (KISS1R) small molecule agonists, calcium flux assay in KISS1R-HEK293 cells (AID 1920064; active = well fitted curve in the direction sought with a large enough effect in the repeat runs; an effect the other way counts as inactive or inconclusive). A digest of the protocol: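 Calcium flux read-out: kinetic fluorescence at Ex/Em=480/540, 1 s intervals over 3 min, after pin-tool compound addition to dye-loaded KISS1R-HEK293 cells. Fifteen concentrations, triplicates.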

Experiment [5] in a line: G protein-coupled receptor (GPCR) small molecule agonists, calcium flux assay: HEK293 wild type cell line counter screen (AID 1920065). A digest of the protocol: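 Agonist mode; 18 h seeding at 37 C, 1 h dye load at 37 C; compounds pinned from DMSO, ATP as positive control; kinetic fluorescence 480/540 nm, 3 min, 1 s reads; 15 concentrations, triplicate.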
The nature of experiment [6]: p53 small molecule agonists, cell-based qHTS assay with rat liver microsomes (AID 1963578). A digest of the protocol: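 Metabolic activation is supplied by rat liver microsomes with NADPH (each 0.5 mg/mL final). p53RE-bla cells incubate with compound 16 h at 37 C; reporter activity is measured by LiveBLAzer fluorescence.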
Experiment [7] in a line: p53 small molecule agonists, cell-based qHTS assay with human liver microsomes: qHTS cell viability counter screen (AID 1963579). Note: nearly all actives have a fitted effect of over 45% in size. A digest of the protocol:
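After the 460/530 nm beta-lactamase read, CellTiter-Glo was added to the same wells and luminescence measured after 30 min at room temperature, giving viability of p53RE-bla cells treated 16 h with compounds plus microsomes and NADPH.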

The target of experiment [8] is 5-hydroxytryptamine receptor 2A (Homo sapiens) (UniProt P28223). Description: 5-hydroxytryptamine receptor 2A (HTR2A) small molecule antagonists, cell-based qHTS assay (AID 1963586). Note: nearly all actives have a fitted effect of over 45% in size. Note: potency is the fitted concentration of half-maximal effect. A digest of the protocol:
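CHO cells stably expressing human HTR2A were plated for 18 h at 37 C, then loaded with calcium dye for 1 h. Compounds were preincubated 5 min at room temperature before DOI (4 nM solution) was added. Kinetic fluorescence was read for 3 min.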

Experiment [9] has the same target. Description: 5-hydroxytryptamine receptor 2A (HTR2A) small molecule agonists, cell-based qHTS assay (AID 1963587). Note: nearly all actives have a fitted effect of over 30% in size. Note: potency is the fitted concentration of half-maximal effect. A digest of the protocol:
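HTR2A-CHO cells, plated 18 h at 37 C/5% CO2, dye-loaded 1 h at 37 C; compounds in DMSO added by pin tool (agonist mode). Intracellular calcium flux read as kinetic fluorescence on FDSS over 2 min at 1 s intervals.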

In experiment [10] the target is Muscarinic acetylcholine receptor M1 (Homo sapiens) (UniProt P11229). Description: Cholinergic receptor muscarinic 1 (CHRM1) small molecule antagonists, cell-based qHTS assay (AID 1963588). Note: nearly all actives have a fitted effect of over 40% in size. A digest of the protocol: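 Compounds were tested at 15 concentrations in three independent runs. Dye-loaded CHRM1-CHO cells were exposed 5 min at room temperature before stimulation by acetylcholine added at 50nM. Intracellular calcium was read kinetically on FDSS for 3 min.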

Experiment [11] has the same target. Description: Cholinergic receptor muscarinic 1 (CHRM1) small molecule agonists, cell-based qHTS assay (AID 1963589). Note: nearly all actives have a fitted effect of over 35% in size. A digest of the protocol:
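Calcium flux read-out: kinetic fluorescence at 1 sec intervals after pin-tool compound addition to dye-loaded CHRM1-CHO cells (human M1). Agonist mode; 15 concentrations tested in triplicate independent runs.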

Experiment [12] can be described thus: cAMP Responsive Elements (CRE) small molecule agonists, cell-based qHTS assay (AID 1963590). A digest of the protocol:
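Beta-lactamase reporter readout: LiveBLAzer B/G FRET substrate, 2 h at room temperature, added after 3 h compound treatment of CRE-bla HEK 293T cells at 37 C/5% CO2.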

Experiment [13] can be described thus: cAMP Responsive Elements (CRE) small molecule antagonists, cell-based qHTS assay (AID 1963591; active = well fitted inhibition curve with a large enough effect in the signal ratio in the repeat runs, not every such curve was filed as active; the % refers to the signal ratio). A digest of the protocol:
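HEK293T CRE-bla; 18 h preincubation; compound pin-transfer; NKH477 0.25 uM final, 3 h, 37 C; LiveBLAzer FRET substrate 2 h RT.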

Experiment [14] addresses Beta-2 adrenergic receptor (Homo sapiens) (UniProt P07550). Description: Adrenergic beta2 receptor (ADRB2) small molecule antagonists, cell-based qHTS assay (AID 1963592). Note: nearly all actives have a fitted effect of over 50% in size. Note: potency is the fitted concentration of half-maximal effect. A digest of the protocol: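 Assay format: CHO-ADRB2 cells, 18-20hr seeding at 37C/5% CO2, then compound plus 1nM isoproterenol agonist mix for 0.5hr RT. Homogeneous time-resolved fluorescence cAMP detection after 1hr, expressed as 665/615 nm ratio.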

For experiment [15] the target is unchanged. Description: Adrenergic beta2 receptor (ADRB2) small molecule agonists, cell-based qHTS assay (AID 1963593).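 Note: CHO cells stably overexpressing human ADRB2.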 Summed up: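 CHO cells stably over-expressing ADRB2 were plated overnight at 37C, then dosed with compounds plus a stimulation mix containing 100uM IBMX and 25uM Ro-20-1724 for 0.5hr at room temperature. cAMP was measured by HTRF competition, 1hr.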

The target in experiment [16] is D(2) dopamine receptor (Homo sapiens) (UniProt P14416). Description: Dopamine D2 receptor (DRD2) small molecule agonists, cell-based qHTS assay (AID 1963594). Note: nearly all actives have a fitted effect of over 35% in size. Summed up: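 HEK293 cells stably expressing DRD2 were cultured 24 h at 37 C, then given Ro20-1724 (0.1 mM final) and compounds for 10 min at room temperature. NKH477 (200nM) was then added for 30 min. cAMP was read by HTRF.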

Experiment [17] has the same target. Description: Dopamine D2 receptor (DRD2) small molecule antagonists, cell-based qHTS assay (AID 1963595; active = well fitted inhibition curve with a large enough effect in the signal ratio in the repeat runs, with a control signal flat; the % refers to the signal ratio). A digest of the protocol: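 In this cell-based antagonist screen, compounds act for 10 min at room temperature before a 30 min challenge with 12 nM quinpirole and 200 nM NKH477. cAMP is quantified by HTRF competition in DRD2-HEK293 cells containing 0.1 mM Ro20-1724.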

Experiment [18] in a line: p53 small molecule agonists, cell-based qHTS assay with rat liver microsomes: qHTS cell viability counter screen (AID 1963580). Note: nearly all actives have a fitted effect of over 45% in size. A digest of the protocol: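 Luminescent ATP readout (CellTiter-Glo, 30 min at room temperature) reports viability of p53RE-bla HCT-116 cells after 16 h at 37 C with test compounds under metabolic activation by rat liver microsomes and NADPH at 0.5 mg/mL final each.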

Experiment [19] is described as follows: p53 small molecule agonists, cell-based qHTS assay: qHTS cell viability counter screen (AID 1963581). Note: nearly all actives have a fitted effect of over 45% in size. Note: potency is the fitted concentration of half-maximal effect. A digest of the protocol:
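Cytotoxicity read-out: ATP-based luminescence (CellTiter-Glo, 30 min RT) measured in the same wells as the p53 reporter assay, HCT-116 p53RE-bla cells, 16 h compound exposure at 37 C.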

Experiment [20] is described as follows: p53 small molecule agonists, cell-based qHTS assay (AID 1963582; active = well fitted activation curve with a large enough effect in the signal ratio in the repeat runs, not every such curve was filed as active; the % refers to the signal ratio). A digest of the protocol:
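Fluorescence intensity read-out of a beta-lactamase reporter under a p53 response element. Cells were exposed to DMSO-dissolved compounds for 16 h at 37 C, then developed with FRET substrate for 2 h at RT.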

Inconclusive results are not listed. The source made the active and inactive calls. Unless noted, calls come from the whole dose curve.

Muscarinic acetylcholine receptor M1 (Homo sapiens), sequence (P11229 whole entry, looked up): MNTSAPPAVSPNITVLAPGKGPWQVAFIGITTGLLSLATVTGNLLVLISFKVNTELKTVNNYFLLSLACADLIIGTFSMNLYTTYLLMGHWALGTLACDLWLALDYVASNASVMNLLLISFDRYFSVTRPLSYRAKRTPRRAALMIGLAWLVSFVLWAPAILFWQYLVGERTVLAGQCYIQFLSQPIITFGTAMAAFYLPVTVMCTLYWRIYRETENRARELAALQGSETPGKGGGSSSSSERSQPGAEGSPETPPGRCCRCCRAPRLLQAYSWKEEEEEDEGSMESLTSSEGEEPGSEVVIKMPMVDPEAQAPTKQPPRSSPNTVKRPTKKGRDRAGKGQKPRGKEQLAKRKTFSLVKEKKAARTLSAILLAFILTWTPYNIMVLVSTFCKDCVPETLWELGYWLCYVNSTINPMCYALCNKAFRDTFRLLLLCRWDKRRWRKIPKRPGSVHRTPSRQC
Gonadotropin-releasing hormone receptor (Homo sapiens), sequence (P30968 whole entry, looked up): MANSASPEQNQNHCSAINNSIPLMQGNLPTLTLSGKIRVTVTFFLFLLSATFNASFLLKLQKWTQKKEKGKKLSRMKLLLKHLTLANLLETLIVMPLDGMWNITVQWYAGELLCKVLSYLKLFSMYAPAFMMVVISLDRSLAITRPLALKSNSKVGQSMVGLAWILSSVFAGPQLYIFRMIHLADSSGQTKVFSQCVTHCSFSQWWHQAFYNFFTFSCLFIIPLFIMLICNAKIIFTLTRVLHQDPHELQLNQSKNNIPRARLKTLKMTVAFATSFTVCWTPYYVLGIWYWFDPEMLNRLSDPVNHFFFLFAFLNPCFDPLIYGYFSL
5-hydroxytryptamine receptor 2A (Homo sapiens), sequence (P28223 whole entry, looked up): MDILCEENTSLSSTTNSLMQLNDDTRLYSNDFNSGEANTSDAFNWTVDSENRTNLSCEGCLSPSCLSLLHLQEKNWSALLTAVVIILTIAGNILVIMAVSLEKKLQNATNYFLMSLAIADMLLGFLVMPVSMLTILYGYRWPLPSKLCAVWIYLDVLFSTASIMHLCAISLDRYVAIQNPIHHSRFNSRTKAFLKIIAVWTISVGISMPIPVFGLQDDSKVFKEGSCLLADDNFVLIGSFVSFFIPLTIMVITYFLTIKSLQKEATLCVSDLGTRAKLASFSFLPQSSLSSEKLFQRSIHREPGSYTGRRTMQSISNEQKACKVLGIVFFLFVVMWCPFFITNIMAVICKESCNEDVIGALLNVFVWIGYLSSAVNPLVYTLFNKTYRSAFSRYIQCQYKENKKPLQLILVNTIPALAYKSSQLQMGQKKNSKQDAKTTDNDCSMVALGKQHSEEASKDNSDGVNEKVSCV
KiSS-1 receptor (Homo sapiens), sequence (Q969F8 whole entry, looked up): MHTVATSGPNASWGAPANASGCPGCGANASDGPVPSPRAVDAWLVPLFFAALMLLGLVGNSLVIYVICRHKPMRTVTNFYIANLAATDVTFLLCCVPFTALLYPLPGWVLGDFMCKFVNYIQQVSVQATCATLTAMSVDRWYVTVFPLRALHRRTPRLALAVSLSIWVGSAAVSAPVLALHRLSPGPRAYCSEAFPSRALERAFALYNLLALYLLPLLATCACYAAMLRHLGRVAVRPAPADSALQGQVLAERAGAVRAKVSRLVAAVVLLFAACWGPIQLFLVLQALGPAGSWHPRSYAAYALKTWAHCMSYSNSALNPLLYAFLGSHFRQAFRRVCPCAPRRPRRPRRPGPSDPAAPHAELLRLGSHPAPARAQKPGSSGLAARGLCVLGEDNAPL
D(2) dopamine receptor (Homo sapiens), sequence (P14416 whole entry, looked up): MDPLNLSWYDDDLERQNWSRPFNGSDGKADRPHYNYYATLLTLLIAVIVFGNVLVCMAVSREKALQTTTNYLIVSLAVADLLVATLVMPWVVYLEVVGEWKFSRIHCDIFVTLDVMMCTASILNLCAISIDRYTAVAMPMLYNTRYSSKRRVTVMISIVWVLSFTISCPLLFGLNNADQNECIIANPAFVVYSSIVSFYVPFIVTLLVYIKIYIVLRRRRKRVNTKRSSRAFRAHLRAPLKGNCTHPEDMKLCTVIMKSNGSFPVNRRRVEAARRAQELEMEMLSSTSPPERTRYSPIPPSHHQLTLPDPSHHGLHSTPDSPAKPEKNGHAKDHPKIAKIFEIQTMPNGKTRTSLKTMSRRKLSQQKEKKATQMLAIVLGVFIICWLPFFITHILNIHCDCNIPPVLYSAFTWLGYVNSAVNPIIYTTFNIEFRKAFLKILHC
Beta-2 adrenergic receptor (Homo sapiens), sequence (P07550 whole entry, looked up): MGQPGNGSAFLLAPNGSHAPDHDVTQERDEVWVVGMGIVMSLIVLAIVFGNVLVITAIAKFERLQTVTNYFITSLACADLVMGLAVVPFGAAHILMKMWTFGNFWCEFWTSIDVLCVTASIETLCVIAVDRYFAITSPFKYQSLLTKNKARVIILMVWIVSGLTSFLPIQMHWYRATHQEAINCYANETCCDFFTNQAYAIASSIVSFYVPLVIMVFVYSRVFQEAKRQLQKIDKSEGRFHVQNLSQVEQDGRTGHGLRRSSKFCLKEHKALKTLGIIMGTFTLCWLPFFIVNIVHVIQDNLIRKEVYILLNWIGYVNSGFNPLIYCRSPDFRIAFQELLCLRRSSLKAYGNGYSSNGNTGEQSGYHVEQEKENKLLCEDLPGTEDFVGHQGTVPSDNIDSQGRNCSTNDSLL

As for `CCCCCCCCCCCCCOP(=O)(O)O`, the Potency result in [1], in experiment [2], in [3], in [6], in experiment [7] and in experiment [8] was “inactive” each time. Moreover, the Potency result in experiment [9], in experiment [10], in experiment [11], in [12], in [13] and in experiment [14] was “inactive” in each case. In addition, the Potency result in experiment [15], in [16] and in [17] was “inactive” each time. Moreover, the result in [4] and in experiment [5] was inactive.
Take `CCCCCN=C(N)N/N=C/c1c[nH]c2ccc(OC)cc12`: the Potency is 6.68 µM (active) in experiment [1]; 15.8 µM (active) in experiment [19]; 0.0326 µM (active) in [8]; 0.0107 µM (active) in experiment [9]; 26.6 µM (active) in experiment [14]. The Potency result in experiment [2], in experiment [3], in experiment [6], in experiment [7], in experiment [18] and in experiment [10] was “inactive” throughout. The Potency result in [11] was “inactive”. Besides, the outcome in experiment [4] and in experiment [5] was inactive.
Take `C=Cc1ccccc1C=C`: the Potency entry in experiment [1], in experiment [2], in [3], in experiment [6], in experiment [7] and in [18] was “inactive” throughout. Also, the Potency entry in experiment [20], in experiment [9], in experiment [10], in experiment [11], in [12] and in experiment [13] was “inactive” in each case. Besides, the Potency result in experiment [14], in [16] and in experiment [17] was “inactive” in each case. Moreover, the result in experiment [4] and in experiment [5] was inactive.
As to `CCCCS`, the Potency entry in [1], in [2], in [3], in [6], in experiment [7] and in [18] was “inactive” each time. For the same compound, the Potency entry in experiment [19], in experiment [8], in experiment [9], in [10], in experiment [11] and in [12] was “inactive” in each case. For the same compound, the Potency result in [13], in experiment [14], in experiment [16] and in experiment [17] was “inactive” in each case. Moreover, the outcome in [4] and in experiment [5] was inactive.
With `C=COCC(C)C`, the Potency entry in [1], in experiment [2], in [3], in [6], in [7] and in experiment [18] was “inactive” throughout. For the same compound, the Potency result in [19], in [8], in [9], in [10], in experiment [11] and in experiment [12] was “inactive” throughout. Further, the Potency entry in experiment [14], in experiment [15], in [16] and in [17] was “inactive” each time. For the same compound, the result in experiment [4] and in [5] was inactive.
`O=C(/C=C/c1ccc(O)c(O)c1)O[C@@H]1C[C@](O)(C(=O)O)C[C@@H](O)[C@H]1O`: the Potency result in experiment [1], in [2], in [3], in experiment [6], in [7] and in [18] was “inactive” each time. Also, the Potency result in experiment [20], in experiment [8], in experiment [9], in [10], in [11] and in experiment [12] was “inactive” each time. Also, the Potency entry in experiment [13] and in [16] was “inactive” throughout. The result in [4] and in [5] was inactive.
As for `O=NN(CCCl)C(=O)NCCCl`, the Potency result in [1], in experiment [2], in [3], in experiment [6], in experiment [7] and in [19] was “inactive” in each case. Also, the Potency entry in experiment [20], in experiment [13], in [14], in experiment [15], in experiment [16] and in [17] was “inactive” throughout. Further, the result in experiment [4] and in [5] was inactive.
